The list is not random: actives were taken first. Their share in the collection is about 1.6%.
KCNQ2 block – rat KCNQ2 potassium channel inhibitors, primary screen, cell-based, CHO-K1, FluxOR thallium flux, B-score | 20 min; hits give low values | B-score at 10 µM | actives 1.1% (n = 310,000);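 active = fluorescence ratio B-score at most minus 3 library SDs, with starting brightness B-score within 2 library SDs, cut at about -5.5 in these data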
Target sequence (O88943 whole entry, looked up): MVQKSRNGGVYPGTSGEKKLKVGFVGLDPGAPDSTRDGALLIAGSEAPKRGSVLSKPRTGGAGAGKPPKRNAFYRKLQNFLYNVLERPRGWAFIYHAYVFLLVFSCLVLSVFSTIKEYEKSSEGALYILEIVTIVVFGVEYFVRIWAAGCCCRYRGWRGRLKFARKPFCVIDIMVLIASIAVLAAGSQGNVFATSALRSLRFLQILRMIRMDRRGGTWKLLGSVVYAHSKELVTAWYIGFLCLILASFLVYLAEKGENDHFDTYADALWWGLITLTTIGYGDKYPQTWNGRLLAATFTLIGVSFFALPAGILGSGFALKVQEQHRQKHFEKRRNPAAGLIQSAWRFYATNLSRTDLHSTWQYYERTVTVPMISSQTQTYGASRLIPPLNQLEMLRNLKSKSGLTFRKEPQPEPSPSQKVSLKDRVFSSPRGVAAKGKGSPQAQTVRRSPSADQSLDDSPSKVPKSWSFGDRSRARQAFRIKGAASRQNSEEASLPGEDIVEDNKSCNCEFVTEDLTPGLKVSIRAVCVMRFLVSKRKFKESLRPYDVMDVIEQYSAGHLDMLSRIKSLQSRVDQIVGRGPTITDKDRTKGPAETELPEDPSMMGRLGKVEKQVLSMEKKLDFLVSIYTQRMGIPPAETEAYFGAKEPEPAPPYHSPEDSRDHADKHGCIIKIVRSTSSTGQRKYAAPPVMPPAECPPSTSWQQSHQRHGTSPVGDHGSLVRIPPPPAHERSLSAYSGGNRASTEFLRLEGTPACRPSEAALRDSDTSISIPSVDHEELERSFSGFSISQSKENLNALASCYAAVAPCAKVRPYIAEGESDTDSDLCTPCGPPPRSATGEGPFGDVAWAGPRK
KCNQ2 enhance – potentiators of rat KCNQ2 potassium channel; actives 0.54% (n = 310,000); Potassium voltage-gated channel subfamily KQT member 2 (Rattus norvegicus), O88943; B-score at 10 µM; CHO-K1 KCNQ2, FluxOR thallium flux fluorescence; hits give high values;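 active = fluorescence ratio B-score at least 3 SD of library B-scores, with initial fluorescence B-score within 3 of them, cut at about 5.3 in these data; same plate scores as AID 2156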;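 note: B-score of peak minus minimum over baseline fluorescence ratio after K+ and Tl+ stimulus; positive B-score means potentiation of KCNQ2 with more thallium influx and brighter signal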
* = called active by the depositor; i = inactive; x = no result given.

SMILES | KCNQ2 block | KCNQ2 enhance
CCC(C(=O)NCc1ccco1)N(C(=O)CNS(=O)(=O)c1ccccc1)c1ccc(OC)cc1 (centres undefined) | -5.8* | -5.8
COc1ccc(S(=O)(=O)N2CCC(c3cc(-c4cccc5ccccc45)n[nH]3)CC2)cc1 | i | x
CCC(Sc1nnnn1-c1ccccc1)C(=O)NC(C)c1ccccc1 (centres undefined) | i | x
O=C(NCC(=O)N1CCN(c2ccccc2O)CC1)c1ccccc1 | i | 0.03
CC(=O)N1CCCN(Cc2cn(-c3cccc(C)c3)nc2-c2cccc(F)c2)CC1 | i | x
O=C(O)c1ccccc1-n1c(-c2ccccc2)cc2c1CCCC2=O | i | x
COc1ccc(C(=O)NCc2nnc(SCC(=O)Nc3cc(Cl)ccc3OC)o2)cc1 | i | x
CC1CCc2c(sc3ncnc(SCC(=O)Nc4ccc(C(=O)O)cc4)c23)C1 (centres undefined) | i | 0.97
CCN(CC)C(=O)N1CCc2ccccc2C1CN1C(=O)c2ccccc2C1=O (centres undefined) | -6.2* | -6.2
CCCCNC(=O)N1CCN(Cc2ccc(F)cc2)CC1 | i | 0.1
O=C(Oc1ccc(C(=S)N2CCOCC2)cc1)c1ccccc1[N+](=O)[O-] | i | x
O=C(Nc1ccccc1Cc1ccccc1)c1oc2ccccc2c1COc1ccccc1 | i | x
Cc1ccc2c(c1)N(C(=O)CCC(=O)N1CCN(c3ccccc3)CC1)CCO2 | i | 0.01
COc1ccccc1CN(C(=O)c1cnccn1)C(C(=O)NC1CCCCC1)c1cc(OC)c(OC)c(OC)c1 (centres undefined) | i | 0.21
COc1cccc(NC(=O)N2CCN(c3nnnn3-c3ccccc3)CC2)c1 | i | 1.4
O=C(NCC1CCCN(Cc2ccc3nonc3c2)C1)c1cccc(C(F)(F)F)c1 (centres undefined) | -5.7* | -5.7
COCCCNC(=O)c1ccc(S(=O)(=O)c2ccc(C)cc2)c(NC(C)=O)c1 | i | 1.1
Cc1ccc(-n2c(SCC(=O)Nc3ccc(Cl)cc3)nc(O)cc2=O)cc1 | i | 0.52
CC1=C(C(=O)O)N2C(=O)C(NC(=O)c3nn(C)cc3Cl)C2SC1 (centres undefined) | i | x
Cc1cc(C)cc(N(C(C)C(=O)NCc2ccc3c(c2)OCO3)S(C)(=O)=O)c1 (centres undefined) | i | x
O=C(N/N=C/c1cccc([N+](=O)[O-])c1O)c1cccs1 | i | 6*
COc1ccc(Oc2cnc3ccccc3n2)cc1 | -6* | -6
N#Cc1c(/N=C/c2cccs2)sc2c1CCCCC2 | -6.1* | -6.1
Cc1ccc(N/C=C2\C(=O)C3(C)CCC2C3(C)C)cc1C (centres undefined) | -6.5* | -6.5
Cc1ccc(-c2cc(C(=O)Nc3nccs3)c3ccccc3n2)o1 | -5.7* | -5.7
SMILES | KCNQ2 block | KCNQ2 enhance
COc1c(Cl)cc(Cl)cc1CNCc1ccccc1 | i | x
O=Cc1ccc(O)c2ncccc12 | i | 7.2*
CCN1/C(=C/c2ccc3ccccc3[n+]2CCCS(=O)(=O)[O-])C=Cc2cc(C)ccc21 | i | 0.41
NC(=O)CSc1nc2ccccc2c(=O)n1Cc1ccco1 | i | x
CSCCC(NS(=O)(=O)c1ccc(Cl)cc1)C(=O)OCc1c(Cl)cccc1Cl (centres undefined) | i | x
Cc1nn(C(C)(C)C)c(OC(=O)c2cccs2)c1Sc1ccccc1 | -8* | -8
CCCn1c(CN2CCN(C(=O)OCC)CC2)nc2cc(NC(=O)CC)ccc21 | i | 0.76
COC1(OC)C(/C=C/c2ccc(C)cc2)C(C#N)(C#N)C1(OC)OC (centres undefined) | -7.5* | -7.5
COc1ccc(NC(=O)N(C2CCCCC2)C(C)c2cccnc2)c(OC)c1 (centres undefined) | i | x
O=C1c2ccccc2C(=O)N1CCCCN(C(=O)c1ccc(Cl)s1)c1ccc(Cl)cc1 | -5.6* | -5.6
COc1ccc(N(C)S(=O)(=O)c2cccc(C(=O)NC3CCCC(C)C3C)c2)cc1 (centres undefined) | -7.3* | -7.3
COc1ccccc1CCNC(=O)Cn1ccc2cc(S(=O)(=O)N3CCC(C)CC3)ccc21 | i | 0.37
COc1cc(/C=C2/SC(=S)N(c3c(C)n(C)n(-c4ccccc4)c3=O)C2=O)ccc1O | i | 0.52
Cc1ccc(C2(C)NC(=O)N(CC(=O)N3CCN(S(=O)(=O)c4ccc(Cl)s4)CC3)C2=O)cc1 (centres undefined) | i | 0.02
Cc1cc(O)ccc1N1C(=O)c2cccc3cc([N+](=O)[O-])cc(c23)C1=O | i | x
O=C(NCCC1CCCCN1S(=O)(=O)c1ccccc1)C(=O)NCc1ccncc1 (centres undefined) | i | x
O=C(NCc1cccnc1)c1ccc(-c2cc(Cl)ccc2Cl)o1 | -6.8* | -6.8
Cc1c(Cl)cccc1NC(=O)CSc1nncn1-c1ccccn1 | i | x
COc1ccc(S(=O)(=O)N2CCCCCC2)cc1C(=O)N(C)Cc1ccccc1F | -5.8* | -5.8
COc1ccc(/C=N/OCC(=O)Nc2ccc3c(c2)OCO3)c(OC)c1 | i | 0.68
Cc1ccc(-c2cc(C(=O)N/N=C/c3ccc(Cl)cc3)n[nH]2)o1 | i | x
COc1ccc(-n2cc3c(-c4cccc(Br)c4)nnc(C)c3n2)cc1 | i | x
CC(C)(CCO)Nc1ncnc2onc(-c3ccc(F)cc3)c12 | i | 1.4
CCc1ccc(OCC(=O)Nc2ccc3[nH]ncc3c2)cc1 | i | x
CN1CCc2c(sc(NC(=O)c3ccc4ccccc4c3)c2C(N)=O)C1 | i | x
SMILES | KCNQ2 block | KCNQ2 enhance
CC(=O)C(C(C)=O)c1c(Cl)c(O)c(O)c2c(C(=O)c3ccccc3)coc12 | -7.3* | -7.3
CCC1(C)Cc2ccccc2-c2nc(-c3ccccc3)oc(=O)c21 (centres undefined) | -5.5* | -5.5
CCOC(=O)C(Cc1ccccc1)C(=O)Nc1cccc2ccccc12 (centres undefined) | -5.8* | -5.8
COc1ccc(C(=O)Nc2nc(CC(=O)NCCc3ccccc3)cs2)cc1 | i | x
NN1C(=O)/C(=C\c2ccco2)SC1=S | i | 0.84
Cc1cc(C)c(C#N)c(SCC(=O)c2cc(C)n(CCc3ccccc3)c2C)n1 | -6.4* | -6.4
Cc1cc(C)c(NC(=O)/C=C\C(=O)O)c(Cl)c1 | i | x
COc1ccc(C(=O)Nc2ccccc2C(=O)N/N=C/c2cccc3ccccc23)cc1 | -5.8* | -5.8
Cc1cc(-c2ccccc2)n(-c2ccccc2)n1 | i | 0.02
COc1cc2ccccc2cc1C(=O)Nc1sc2c(c1C(N)=O)CCN(C(C)C)C2 | -5.9* | -5.9
CSCCC(NS(=O)(=O)c1cccs1)C(=O)NCc1ccccc1 (centres undefined) | i | 3.2
CC1=CC(C)(C)NC(=S)N1c1ccc(C)c(C)c1 | i | 0.02
O=C(N=C1SC2CS(=O)(=O)CC2N1CCc1ccc(F)cc1)C1CCCCC1 (centres undefined) | i | x
CCOc1ccccc1NC(=O)CCNS(=O)(=O)c1cccc2nonc12 | i | x
CCN(CC)S(=O)(=O)c1ccc(C(=O)NC(=S)N(CCO)Cc2ccccc2)cc1 | i | 1.4
CCNC(=S)N1CCN(Cc2ccc3c(c2)OCO3)CC1 | i | 2.3
Cc1ccc(S(=O)(=O)N2CCN(C(=O)COC(=O)C3CCC3)CC2)c(C)c1 | i | 0.37
CCC1CCCCN1CCCNC(=O)c1cc2c(=O)oc3ccc(C)cc3c2s1 (centres undefined) | i | x
CCOC(=O)c1cn(Cc2ccccc2)nc1-c1ccccc1 | i | x

Screens (PubChem)
